Source: PubChem
KB-3-1 tox: KB-3-1 parental cell cytotoxicity; Potency, µM (titrated, usually from 46.1 µM), actives largely listed as cytotoxic; KB-3-1 viability, CellTiter-Glo ATP luminescence, 72 h; 1.4% of 400,000 active; note: % is set by controls: 0 for no effect and ±100 for the full control effect; nearly all actives have a fitted effect of over 60% in size
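Cytotoxicity measured as CellTiter-Glo luminescence after 72 h at 37 C. Compound titrations were pinned onto drug-naive KB-3-1 parental adenocarcinoma cells grown in DMEM with 10% FBS, and normalized data fitted to concentration-response curves.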
HT1080NT lethal: kills 2HG-producing HT-1080-NT fibrosarcoma cells. HT-1080-NT fibrosarcoma viability, CellTiter-Glo ATP luminescence, 48 h. Potency, µM (series often up to 46.1 µM), without a hit: at the highest dose activity, negative = less viability, most hits filed as cytotoxic. 1.6% of 360,000 active. AID 686970;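 note: NT is the 2HG producing partner of a matched IDH1 knockdown line; 0% = DMSO-treated cells and -100% = media-only wells without cells; nearly all actives have a fitted effect of over 55% in size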
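Toxicity toward the 2HG-producing NT line was scored as %Activity, normalised to DMSO and no-cell wells, from CellTiter-Glo luminescence after 48 hours' treatment.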
KB-V1 cytotox: KB-V1 MDR subline cytotoxicity. 3.4% of 400,000 active. KB-V1 MDR cells viability, CellTiter-Glo, 72 h. Potency, µM (highest dose often 46.1 µM), hits mostly cytotoxic; note: % is set by controls: 0 for no effect and ±100 for the full control effect; nearly all actives have a fitted effect of over 60% in size
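Compound-treated KB-V1 multidrug-resistant cells, 72 h, 37 degrees C; viability by CellTiter-Glo. Fitted qHTS curves give the values.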
SW480 rerep: inducers of DNA re-replication in SW480 colon cancer cells; Potency, µM (highest dose often 46.1 µM), for inactives: at the highest dose re-replication activation, actives largely listed as activators; SW480 DNA re-replication, Hoechst DNA content imaging, 48 h; 1.8% of 340,000 active; note: % of control where 0% means no effect; nearly all actives have a fitted effect of over 55% in size
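Compounds, transferred as 23 nL by pin tool, were incubated with cells for 48 hr; DNA content per nucleus was then quantified by Hoechst staining and fluorescence plate imaging.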
MCF10A rereplic: inducers of DNA re-replication in MCF 10A breast cells; 2.9% of 350,000 active; MCF 10A DNA re-replication, Hoechst nuclear intensity, 48 h; AID 624296; Potency, µM (top dose mostly 46.1 µM), for the others: at the highest dose activity, positive = re-replication, actives largely listed as activators; note: % of control where 0% means no effect; nearly all actives have a fitted effect of over 50% in size
HT1080 IDH1KD tx: toxicity to HT-1080 IDH1 knockdown cells (counter line); HT-1080 IDH1 knockdown viability, ATP luminescence, 48 h; Potency, µM (series often up to 46.1 µM), without a hit: at the highest dose activity, negative = toxicity, usual class: cytotoxic; 2% of 360,000 active; AID 686971;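 note: 0% = DMSO wells and -100% = cell-free medium wells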
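Using the IDH1-knockdown HT-1080 line run in the same batch and compound series as the NT line, viability after 48 h at 37 °C was determined by CellTiter-Glo luminescence and expressed as % activity.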
An asterisk follows results filed as active; [ ] = dose if it differs, or a comment. An excerpt weighted towards active compounds, which were near 8% of everything screened. Calls come from the whole dose curve; as a rule, active = well fitted curve in the direction sought with a large enough effect; inconclusive = small, poorly fitted or top-dose-only effect, or another doubt; inactive = no such curve, though single readings can be large; an effect the other way counts as inactive or inconclusive. Potency is the fitted concentration of half-maximal effect.

Results for ClCC1=Nc2ccccc2Cc2ccccc21 ?
KB-3-1 tox: inactive; HT1080NT lethal: -11%; KB-V1 cytotox: inactive; SW480 rerep: 4%; MCF10A rereplic: 11%; HT1080 IDH1KD tx: 7%

How did COc1ccccc1C1SCCN1S(=O)(=O)c1cccc(C(F)(F)F)c1 (stereo not drawn) do in these assays?
KB-3-1 tox: inactive; HT1080NT lethal: -4%; KB-V1 cytotox: 16µM*; SW480 rerep: 3%; MCF10A rereplic: 12%; HT1080 IDH1KD tx: -23%

Results for COC(=O)CN(c1cc(Cl)ccc1OC)S(=O)(=O)c1ccc(OC)c(OC)c1 ?
KB-3-1 tox: inactive; HT1080NT lethal: 3%; KB-V1 cytotox: 2.3µM*; SW480 rerep: -4%; MCF10A rereplic: -6%; HT1080 IDH1KD tx: -1%

What do the screens show for `CCNC(=O)CSc1nnc(C2CC2)n1-c1ccccc1`?
KB-3-1 tox: inactive; HT1080NT lethal: 17%; KB-V1 cytotox: inactive; SW480 rerep: 3%; MCF10A rereplic: 1%; HT1080 IDH1KD tx: 21%

How did O=C(Nc1ccccc1F)c1cc(C(=O)Nc2ccccc2F)cc([N+](=O)[O-])c1 do in these assays?
KB-3-1 tox: inactive; HT1080NT lethal: 11%; KB-V1 cytotox: inactive; SW480 rerep: -11%; MCF10A rereplic: -4%; HT1080 IDH1KD tx: 4%

What do the screens show for `CC1=Nc2cc(C(=O)NCCN3CCOCC3)ccc2Sc2c(C)ccc(C)c21`?
KB-3-1 tox: 15µM*; HT1080NT lethal: inconclusive; KB-V1 cytotox: 18µM*; SW480 rerep: -10%; MCF10A rereplic: inconclusive; HT1080 IDH1KD tx: inconclusive

What do the screens show for `COc1ccc(CNC(=O)C/C(C)=N/NC(=O)COc2ccc(C)cc2Br)cc1`?
KB-3-1 tox: 5.8µM*; HT1080NT lethal: 16µM*; KB-V1 cytotox: inconclusive; SW480 rerep: inconclusive; MCF10A rereplic: inconclusive; HT1080 IDH1KD tx: 18µM*

Results for Cc1cccc(C)c1N1CCc2cn[nH]c21 ?
KB-3-1 tox: inactive; HT1080NT lethal: -3%; KB-V1 cytotox: inactive; SW480 rerep: 2%; MCF10A rereplic: 0%; HT1080 IDH1KD tx: 1%

How did CCOC(=O)C1=C(CC)Nc2ccccc2N=C1NC(=O)Nc1ccc(Cl)c(Cl)c1 do in these assays?
KB-3-1 tox: inconclusive; HT1080NT lethal: inconclusive; KB-V1 cytotox: inactive; SW480 rerep: inconclusive; MCF10A rereplic: 6.5µM*; HT1080 IDH1KD tx: inconclusive

How did Cc1ccc2nc(SCC(=O)Nc3cccc([N+](=O)[O-])c3)[nH]c2c1 do in these assays?
KB-3-1 tox: inactive; HT1080NT lethal: -16%; KB-V1 cytotox: 15µM*; SW480 rerep: 0%; MCF10A rereplic: -2%; HT1080 IDH1KD tx: inconclusive

Results for Cn1cc(C(=O)N/N=C/C=C/c2ccccc2)ccc1=O ?
KB-3-1 tox: inactive; HT1080NT lethal: 22%; KB-V1 cytotox: inactive; SW480 rerep: 0%; MCF10A rereplic: -4%; HT1080 IDH1KD tx: 19%

Results for COc1ccc(NS(=O)(=O)c2ccc(O)c(NC(=O)c3cc4c(C)nn(-c5ccc(F)cc5)c4s3)c2)cc1 ?
KB-3-1 tox: inconclusive; HT1080NT lethal: inconclusive; KB-V1 cytotox: inactive; SW480 rerep: inconclusive; MCF10A rereplic: 8.2µM*; HT1080 IDH1KD tx: inconclusive

What do the screens show for `CCOc1cccc(CN2CCCC(C(=O)c3cc(Cl)ccc3OC)C2)c1O` (stereo not drawn)?
KB-3-1 tox: inactive; HT1080NT lethal: -16%; KB-V1 cytotox: inactive; SW480 rerep: 5%; MCF10A rereplic: 4%; HT1080 IDH1KD tx: -20%

Results for N#C/C(N=Nc1ccccc1O)=N\Nc1ccccc1O ?
KB-3-1 tox: 16µM*; HT1080NT lethal: 21µM*; KB-V1 cytotox: inconclusive; SW480 rerep: 2%[9.22 µM]; MCF10A rereplic: inconclusive; HT1080 IDH1KD tx: 9.2µM*

How did CCCCC(=O)Nc1cccc(NC(=O)CC)c1 do in these assays?
KB-3-1 tox: inactive; HT1080NT lethal: -1%; KB-V1 cytotox: inactive; SW480 rerep: -8%; MCF10A rereplic: 0%; HT1080 IDH1KD tx: 0%

What do the screens show for `CCOC(=O)C(=O)Nc1nc(-c2ccccc2)c(-c2ccccc2)o1`?
KB-3-1 tox: inactive; HT1080NT lethal: 6%; KB-V1 cytotox: inactive; SW480 rerep: 0%; MCF10A rereplic: 17%; HT1080 IDH1KD tx: 2%

What do the screens show for `CCCCn1c(SCc2cccc([N+](=O)[O-])c2)nc2ccsc2c1=O`?
KB-3-1 tox: inactive; HT1080NT lethal: 0%; KB-V1 cytotox: 2.3µM*; SW480 rerep: -8%; MCF10A rereplic: 16µM*; HT1080 IDH1KD tx: 2%

How did NNc1nc(-c2ccccc2)cc(-c2ccccc2O)n1 do in these assays?
KB-3-1 tox: inconclusive; HT1080NT lethal: inconclusive; KB-V1 cytotox: 5.2µM*; SW480 rerep: inconclusive; MCF10A rereplic: inconclusive; HT1080 IDH1KD tx: 13µM*

What do the screens show for `O=C(/C=C/c1c(Cl)cccc1Cl)NCCCn1ccnc1`?
KB-3-1 tox: inactive; HT1080NT lethal: -8%; KB-V1 cytotox: inactive; SW480 rerep: inconclusive; MCF10A rereplic: 23µM*; HT1080 IDH1KD tx: -4%

What do the screens show for `CN(C)CCN(Cc1ccco1)C(=O)c1cc2c(Cl)nc3ccccc3c2s1`?
KB-3-1 tox: inconclusive; HT1080NT lethal: inconclusive; KB-V1 cytotox: inactive; SW480 rerep: inconclusive; MCF10A rereplic: inconclusive; HT1080 IDH1KD tx: inconclusive

What do the screens show for `COc1ccc(-c2noc(C3CC(=O)N(c4ccc5c(c4)OCCO5)C3)n2)c(OC)c1` (stereo not drawn)?
KB-3-1 tox: inactive; KB-V1 cytotox: inactive

Results for CC(C)(C)c1cc(N)n(-c2ccc(C(=O)O)cc2)n1 ?
KB-3-1 tox: inactive; HT1080NT lethal: 9%; KB-V1 cytotox: inactive; SW480 rerep: 10%; MCF10A rereplic: 6%; HT1080 IDH1KD tx: 6%

How did COc1ccc(OC)c(NS(=O)(=O)c2ccccc2)c1 do in these assays?
KB-3-1 tox: inactive; KB-V1 cytotox: inactive

What do the screens show for `COc1ccccc1Nc1c2c(nc3ccccc13)CCC2`?
KB-3-1 tox: inconclusive; HT1080NT lethal: inconclusive; KB-V1 cytotox: inconclusive; SW480 rerep: 15µM*; MCF10A rereplic: 12µM*; HT1080 IDH1KD tx: inconclusive

Results for COc1ccccc1N1CCN(CC(=O)Nc2cc(C)nn2-c2nc(C)cc(C)n2)CC1 ?
KB-3-1 tox: 4.6µM*; HT1080NT lethal: inconclusive; KB-V1 cytotox: inactive; SW480 rerep: 9.2µM*; MCF10A rereplic: 13%; HT1080 IDH1KD tx: inconclusive
